Assay results from paper PMC5540273 (PLoS ONE, 2017).

Each molecule was assayed on MAP4K5. Settings: concentration: 1 μM,replicates: in singlicate; n = 1.
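Note: KINOMEscan kinase panel screen.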

SMILES	%Inh
Cn1ccc2ncnc(Oc3ccc(NC(=O)Nc4cc(C(C)(C)C)on4)c(Cl)c3)c21	25%
CC(=O)Nc1ccc(-c2cc3ncnc(SCC(=O)O)c3s2)cc1	0%
CN(c1ccccc1CNc1nc(Nc2ccc3c(c2)CC(=O)N3)ncc1C(F)(F)F)S(C)(=O)=O	13%
FC(F)(F)c1cc(Br)cc(Nc2nccc(-c3cnn4ncccc34)n2)c1 [GW810578]	18%
O=C1NCCc2[nH]c(-c3ccncc3)cc21	6%
O=C(Nc1cccc(C(F)(F)F)c1)c1cccc(Oc2ccc3nccn3n2)c1	23%
Cc1ccc(CC(=O)N2CCc3cc(-c4cn(C)c5ncnc(N)c45)ccc32)cc1 [GSK2634758]	77%
COC(=O)c1cccc(NC(=O)NC2CCN(c3ccnc(NCc4ccc(F)cc4)n3)CC2)c1 [GSK1379860]	0%
Cn1ccc2ncnc(Oc3ccc(NC(=O)Nc4ccnc(C(F)(F)F)c4)c(Cl)c3)c21	0%
O=C(NOCC1CC1)c1cc(Br)c(F)c(F)c1Nc1ccc(I)cc1Cl	0%
COc1ccc(Nc2nccc(N3CCC(NC(=O)c4cccc(C#N)c4)C3)n2)cc1 (stereo not drawn) [GSK1379730]	10%
COc1cccc(C2=C(Nc3cccc(Cl)c3)C(=O)NC2=O)c1 [SB-341556]	2%
Cc1n[nH]c2cc(Nc3ccnc(Nc4cccc(CN5CCOCC5)c4)n3)ccc12 [GW682569]	14%
C[C@@H]1CNc2c(sc3ccc4nc(-c5ccncc5)ccc4c23)C(=O)N1	0%
C[C@@H]1CCN(C(=O)N2CCCC2)C[C@@H]1N(C)c1ncnc2[nH]ccc12	0%
Cl.c1ccc(Oc2ccc(Nc3ccnc4cc(-c5ccc(CN6CCNCC6)o5)ccc34)cc2)nc1 [GW567142]	13%
COc1cc2c(Nc3ccc(NC(=O)c4ccccc4)cc3)ncnc2cc1OCCCN1CCOCC1 [GSK301329]	63%
c1ccc(Oc2ccc(Nc3ccnc4ccc(-c5ccccn5)cc34)cc2)cc1 [GW407034]	13%
COc1cc2ncn(-c3cc(OCC4CCCCC4)c(C(N)=O)s3)c2cc1OC [GSK204559]	38%

SMILES	%Inh
C[C@@H]1CNc2c(sc3ccc4nc(-c5ccc(O)cc5)ccc4c23)C(=O)N1	13%
NC(=O)c1ccc(-c2cc3ncnc(SCC(=O)O)c3s2)cc1	1%
CS(=O)(=O)Nc1ccc(-c2ccnc3[nH]ccc23)cc1 [GSK993273]	0%
N#Cc1cccc(C(=O)NC2CCN(c3ccnc(Nc4ccc(F)cc4)n3)C2)c1 (stereo not drawn) [GSK1379708]	1%
CS(=O)(=O)c1cccc(CNc2nc(Nc3ccc4c(c3)[C@@H]3C[C@@H]4CNC3=O)ncc2C(F)(F)F)c1	0%
COc1cc(Nc2nccc(N3CCC(NC(=O)c4cccc(C#N)c4)C3)n2)cc(OC)c1OC (stereo not drawn) [GSK1379751]	0%
CN1CCN(CCCNc2nccc(-c3c(-c4ccc(F)cc4)nn4cc(C(N)=O)ccc34)n2)CC1 [GW622475]	33%
COc1cccc(OC)c1C(=O)Nc1cccc(-c2nn3ccccc3c2-c2ccnc(Nc3cccc(F)c3)n2)c1 [GSK361065]	67%
CCOC(=O)N1CCC(n2cnc(-c3ccc(F)cc3)c2-c2ccnc(N)n2)CC1 [SB-219952]	4%
COC(=O)Nc1nc2cc(Oc3ccc(NC(=O)Nc4cc(C(F)(F)F)ccc4Cl)cc3)ccc2[nH]1.Cl [GW697465]	23%
CS(=O)c1ccc(-c2coc3ccc(-c4n[nH]c(=O)o4)cc23)cc1 (stereo not drawn)	0%
Cn1ccc2ncnc(Oc3ccc(NC(=O)Nc4cncc(C(F)(F)F)c4)c(Cl)c3)c21	0%
Nc1nccc(-c2ccc3c(N)n[nH]c3c2)n1 [GSK1034945]	0%
NC(=O)Nc1sc(-c2ccc(F)cc2)cc1C(N)=O [GW789449]	13%
CN1CCN(CCNc2nc3cc(Oc4ccc(NC(=O)Nc5cc(C(F)(F)F)ccc5F)cc4)ccc3[nH]2)CC1.Cl.Cl [GW768504]	6%
Cl.Nc1n[nH]c2cc(-c3ccccn3)ccc12 [GSK2189892]	0%
CCn1c(-c2nonc2N)nc2cncc(CNC3CCNCC3)c21.Cl [SB-747651]	0%
Cn1ccc2ncnc(Oc3ccc(NC(=O)Nc4cccc(C(F)(F)F)c4)c(Cl)c3)c21	1%

The molecules below were run on MAPKAPK2. Settings: concentration: 1 μM,replicates: in singlicate; n = 1.

SMILES	%Inh
Cn1ccc2ncnc(Oc3ccc(NC(=O)Nc4cc(C(C)(C)C)on4)c(Cl)c3)c21	0%
CC(=O)Nc1ccc(-c2cc3ncnc(SCC(=O)O)c3s2)cc1	0%
CN(c1ccccc1CNc1nc(Nc2ccc3c(c2)CC(=O)N3)ncc1C(F)(F)F)S(C)(=O)=O	0%
FC(F)(F)c1cc(Br)cc(Nc2nccc(-c3cnn4ncccc34)n2)c1 [GW810578]	0%
O=C(Nc1cccc(C(F)(F)F)c1)c1cccc(Oc2ccc3nccn3n2)c1	0%
Cc1ccc(CC(=O)N2CCc3cc(-c4cn(C)c5ncnc(N)c45)ccc32)cc1 [GSK2634758]	6%
COC(=O)c1cccc(NC(=O)NC2CCN(c3ccnc(NCc4ccc(F)cc4)n3)CC2)c1 [GSK1379860]	0%
Cn1ccc2ncnc(Oc3ccc(NC(=O)Nc4ccnc(C(F)(F)F)c4)c(Cl)c3)c21	1%
O=C(NOCC1CC1)c1cc(Br)c(F)c(F)c1Nc1ccc(I)cc1Cl	0%
COc1ccc(Nc2nccc(N3CCC(NC(=O)c4cccc(C#N)c4)C3)n2)cc1 (stereo not drawn) [GSK1379730]	0%
COc1cccc(C2=C(Nc3cccc(Cl)c3)C(=O)NC2=O)c1 [SB-341556]	20%
Cc1n[nH]c2cc(Nc3ccnc(Nc4cccc(CN5CCOCC5)c4)n3)ccc12 [GW682569]	0%
C[C@@H]1CCN(C(=O)N2CCCC2)C[C@@H]1N(C)c1ncnc2[nH]ccc12	0%
Cl.c1ccc(Oc2ccc(Nc3ccnc4cc(-c5ccc(CN6CCNCC6)o5)ccc34)cc2)nc1 [GW567142]	0%
COc1cc2c(Nc3ccc(NC(=O)c4ccccc4)cc3)ncnc2cc1OCCCN1CCOCC1 [GSK301329]	23%
c1ccc(Oc2ccc(Nc3ccnc4ccc(-c5ccccn5)cc34)cc2)cc1 [GW407034]	24%
COc1cc2ncn(-c3cc(OCC4CCCCC4)c(C(N)=O)s3)c2cc1OC [GSK204559]	0%
C[C@@H]1CNc2c(sc3ccc4nc(-c5ccc(O)cc5)ccc4c23)C(=O)N1	99%

SMILES	%Inh
NC(=O)c1ccc(-c2cc3ncnc(SCC(=O)O)c3s2)cc1	0%
CS(=O)(=O)Nc1ccc(-c2ccnc3[nH]ccc23)cc1 [GSK993273]	0%
N#Cc1cccc(C(=O)NC2CCN(c3ccnc(Nc4ccc(F)cc4)n3)C2)c1 (stereo not drawn) [GSK1379708]	14%
CS(=O)(=O)c1cccc(CNc2nc(Nc3ccc4c(c3)[C@@H]3C[C@@H]4CNC3=O)ncc2C(F)(F)F)c1	0%
COc1cc(Nc2nccc(N3CCC(NC(=O)c4cccc(C#N)c4)C3)n2)cc(OC)c1OC (stereo not drawn) [GSK1379751]	0%
CN1CCN(CCCNc2nccc(-c3c(-c4ccc(F)cc4)nn4cc(C(N)=O)ccc34)n2)CC1 [GW622475]	0%
COc1cccc(OC)c1C(=O)Nc1cccc(-c2nn3ccccc3c2-c2ccnc(Nc3cccc(F)c3)n2)c1 [GSK361065]	11%
CCOC(=O)N1CCC(n2cnc(-c3ccc(F)cc3)c2-c2ccnc(N)n2)CC1 [SB-219952]	24%
COC(=O)Nc1nc2cc(Oc3ccc(NC(=O)Nc4cc(C(F)(F)F)ccc4Cl)cc3)ccc2[nH]1.Cl [GW697465]	14%
CS(=O)c1ccc(-c2coc3ccc(-c4n[nH]c(=O)o4)cc23)cc1 (stereo not drawn)	0%
Cn1ccc2ncnc(Oc3ccc(NC(=O)Nc4cncc(C(F)(F)F)c4)c(Cl)c3)c21	0%
Nc1nccc(-c2ccc3c(N)n[nH]c3c2)n1 [GSK1034945]	79%
NC(=O)Nc1sc(-c2ccc(F)cc2)cc1C(N)=O [GW789449]	0%
CN1CCN(CCNc2nc3cc(Oc4ccc(NC(=O)Nc5cc(C(F)(F)F)ccc5F)cc4)ccc3[nH]2)CC1.Cl.Cl [GW768504]	4%
Cl.Nc1n[nH]c2cc(-c3ccccn3)ccc12 [GSK2189892]	7%
CCn1c(-c2nonc2N)nc2cncc(CNC3CCNCC3)c21.Cl [SB-747651]	19%
Cn1ccc2ncnc(Oc3ccc(NC(=O)Nc4cccc(C(F)(F)F)c4)c(Cl)c3)c21	0%
